Screens: PubChem, Sanford-Burnham Center for Chemical Genomics
SENP8 block-1 = inhibitors of human SENP8 protease; actives 1.2% (n = 330,000); purified SENP8, Z-RLRGG-aminoluciferin cleavage, luminescence; AID 2540; Q96LD8; inhibition, % at 10 µM; in the data active = inhibition above about 50%
PPC-1+TRAIL kill = kills PPC-1 cancer cells in the presence of TRAIL. PPC-1 cells + TRAIL, ATPLite viability luminescence. cell killing (% activity), % at 4 µM or 5 µM. actives 0.41% (n = 220,000);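 active = cell killing above 50% in the first pass at 4 µM, then a duplicate retest at 5 µM averaging 50% or more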;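 also: plate controls were cells with TRAIL plus DMSO for no effect and medium-only wells lacking cells for full effect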
SENP7 block = inhibitors of human SENP7 protease; actives 1.5% (n = 330,000); Q9BQF6; recombinant SENP7, Z-RLRGG-aminoluciferin luminescence, 40 min; AID 434973; inhibition, % at 5 µM;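 active = inhibition above about 50% at the single test dose, limit read from the data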;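 also: plate controls were DMSO with enzyme for no effect and no enzyme buffer wells for full effect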
SENP8 block-2 = blocks human SENP8 cleavage of Nedd8 substrate | recombinant SENP8, Nedd8 substrate fluorescence | inhibition, % at 20 µM | actives 0.64% (n = 360,000) | AID 602440; in the data active = inhibition mostly above about 40%, no sharp cut-off; inactive = mostly below about 27%
SENP6 block = blocks the human protease SENP6 | Recombinant SENP6 catalytic domain, aminoluciferin luminescence | inhibition, % at 10 µM | actives 1.8% (n = 330,000) | AID 2599;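 active = inhibition above about 50% at the single tested dose, limit read from the data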;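 also: plate controls were DMSO wells with enzyme for no effect and DMSO wells lacking enzyme for full effect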
Target sequence (Q9GZR1 628-1112 limits assumed): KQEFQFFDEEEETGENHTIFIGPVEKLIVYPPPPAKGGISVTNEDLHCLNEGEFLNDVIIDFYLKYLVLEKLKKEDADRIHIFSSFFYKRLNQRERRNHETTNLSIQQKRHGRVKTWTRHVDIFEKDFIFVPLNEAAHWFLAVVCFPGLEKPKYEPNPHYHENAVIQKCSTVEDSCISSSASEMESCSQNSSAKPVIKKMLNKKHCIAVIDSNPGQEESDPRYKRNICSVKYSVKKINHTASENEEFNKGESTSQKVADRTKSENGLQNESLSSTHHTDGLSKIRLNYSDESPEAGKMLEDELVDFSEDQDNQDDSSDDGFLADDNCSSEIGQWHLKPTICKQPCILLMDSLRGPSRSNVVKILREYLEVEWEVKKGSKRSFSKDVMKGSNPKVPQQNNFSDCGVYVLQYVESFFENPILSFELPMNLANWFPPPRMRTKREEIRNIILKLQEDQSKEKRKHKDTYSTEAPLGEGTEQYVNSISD
C8 TRAIL sens = sensitizes caspase-8 expressing cells to TRAIL; actives 1% (n = 360,000); inhibition (viability loss, TRAIL sensitization), % at 10 µM; NB7+C8 cells + TRAIL, ATPlite viability luminescence;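 active = compounds causing at least 50% loss of cell viability in the single-dose screen, relative to plate controls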
SENP8 conf = human SENP8 inhibition, confirmed; shares compounds with SENP7 block; Recombinant SENP8, Z-RLRGG-aminoluciferin luminescence, 60 min; actives 40% (n = 6,200); inhibition, % at 12.5 µM;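 active = mean inhibition across replicates above about 50%, limit read from the data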
SENP6 confirm = confirmation of human SENP6 protease inhibitors. recombinant SENP6, Z-RLRGG-aminoluciferin luminescence. AID 488915. inhibition, % at 12.5 µM. actives 58% (n = 6,200). shares compounds with SENP7 block
SENP7 conf = confirmation of human SENP7 protease inhibitors. shares compounds with SENP7 block. recombinant SENP7, Z-RLRGG-aminoluciferin luminescence, 40 min. inhibition, % at 12.5 µM. actives 69% (n = 6,200)
Casp3 select = selectivity test for SENP inhibitors: human caspase-3 inhibition | shares compounds with SENP7 block | actives 60% (n = 6,200) | AID 488918 | inhibition, % at 12.5 µM | purified caspase-3, Z-DEVD-aminoluciferin luminescence, 60 min;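 active = mean inhibition above about 50%, limit read from the data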;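 also: plate controls were enzyme with DMSO for no effect and wells without caspase-3 for full effect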
SENP luc ctr = luminescence interference (SENP counter-screen); Pre-incubated SENP8/Z-RLRGG-aminoluciferin, luciferase luminescence interference; inhibition, % at 12.5 µM; shares compounds with SENP7 block; actives 39% (n = 6,200); AID 488919;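 active = mean inhibition above about 50% when retested at one dose, limit read from the data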;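 also: plate controls were DMSO wells with completed reaction for no effect and substrate without enzyme for full effect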
The depositor's hits bear a star; i = inactive; . = no result shown. An excerpt weighted towards active compounds, which were near 3% of everything screened.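 The calls were made as follows, unless noted: active = mean inhibition above about 50% in the one-dose retest (limit read from the data); inactive = the rest.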

SMILES	SENP8 block-1	PPC-1+TRAIL kill	SENP7 block	SENP8 block-2	SENP6 block	C8 TRAIL sens	SENP8 conf	SENP6 confirm	SENP7 conf	Casp3 select	SENP luc ctr
Nc1cccc(-c2cc3ccccc3oc2=O)c1	2	-21	11	3	10	6	.	.	.	.	.
CNC(=O)c1ccc(-c2sc3nc(N4CCOCC4)c4c(c3c2N)CC(C)(C)OC4)o1	-5	27	12	i	10	6	.	.	.	.	.
CC1(C(=O)NCc2cccs2)Cc2c(-c3ccccc3)ccnc2O1 (centres undefined)	.	.	.	14	.	16	.	.	.	.	.
CCCCSc1nnc(-c2cc3c(C(F)(F)F)nn(C)c3s2)n1C	-7	9	-10	-63	-26	-10	.	.	.	.	.
COc1ccc2c(c1)Cc1sc(NC(=O)c3ccccc3)nc1-2	91*	20	90*	-24	95*	16	4	65*	88*	66*	24
CC(=O)c1sc(NC(=O)c2cccs2)nc1C	45	.	62*	-24	62*	26	14	52*	81*	84*	3
COc1ccc(C(=O)NCC(=O)NCc2ccncc2)cc1	-7	.	11	2	-15	-4	.	.	.	.	.
Cc1cccc(CNC(=O)C2CCC(=O)N(CCc3cccc(F)c3)C2)n1 (centres undefined)	-4	.	-2	10	-6	-1	.	.	.	.	.
CCC(=O)Oc1ccc(-c2nc(-c3cccnc3)no2)cc1	97*	31	99*	25	97*	19	99*	100*	103*	99*	98*
COc1ccc(CN2CC(C(=O)N3CC(C)CC(C)C3)CC2=O)cc1 (centres undefined)	1	.	1	-7	-1	-27	.	.	.	.	.
COc1ccccc1C(=O)N=c1sc2c(C)ccc(OC)c2n1C	44	27	48	-454	58*	-4	19	18	26	53*	14
Cc1ccc2nc(-c3ccccc3N)[nH]c2c1	90*	47	95*	-437	93*	33	32	96*	102*	91*	90*
CN(C)c1ccc(N/C=C/C(=O)c2ccc(F)cc2)cc1	94*	13	100*	36	98*	30	3	61*	26	71*	17
COc1ccc(C(=O)COC(=O)c2cccs2)cc1	92*	.	100*	10	94*	-4	94*	95*	102*	96*	93*
CCc1cc(C(=O)Nc2ccccc2)cs1	52*	26	75*	5	67*	21	64*	66*	92*	81*	77*
COc1ccc(/C=N/Nc2nccnc2Cl)cc1	95*	34	97*	-106	95*	46	98*	99*	103*	99*	97*
CCOC(=O)c1c(N)sc(C(=O)Nc2ccccc2F)c1C	74*	37	78*	-73	81*	45	63*	63*	88*	67*	33
CCCN1CCN(C(=O)c2ccccc2-c2nc3ccccc3s2)CC1	-2	-6	-7	-4	0	-12	.	.	.	.	.
Cc1ccc(S(=O)(=O)c2nnn3c2nc(NCCCN2CCCC2=O)c2ccccc23)cc1C	-4	.	-2	-304	18	2	.	.	.	.	.
Cc1ccc(NC2Sc3ccccc3NC2=O)cc1 (centres undefined)	53*	24	30	9	77*	16	53*	41	68*	57*	55*
CS(=O)(=O)c1ccc2nc(NC(=O)c3cc4ccccc4o3)sc2c1	52*	19	54*	i	83*	31	17	14	41	34	6
O=C(Nc1nc2ccccc2[nH]1)Nc1ccccc1F	39	.	40	15	60*	18	14	54*	38	31	5
Nc1ccc(-c2nc3ccccc3o2)cc1	55*	.	67*	-290	60*	20	70*	65*	90*	70*	71*
Cc1ccc(C(=O)N2CCc3ccccc32)o1	88*	22	91*	7	91*	31	91*	91*	98*	95*	89*
O=C(O)C1=CCC(c2ccc(Cl)c(Cl)c2)N(S(=O)(=O)c2ccc(F)cc2)C1c1cccc(F)c1 (centres undefined)	.	.	.	15	.	7	.	.	.	.	.
SMILES	SENP8 block-1	PPC-1+TRAIL kill	SENP7 block	SENP8 block-2	SENP6 block	C8 TRAIL sens	SENP8 conf	SENP6 confirm	SENP7 conf	Casp3 select	SENP luc ctr
CC1CCCCN1C(=O)CN1C(=O)NC2(CCCCC2C)C1=O (centres undefined)	-13	.	-7	-2	-21	-13	.	.	.	.	.
O=C(COC(=O)c1ccc([N+](=O)[O-])s1)Nc1ccc(F)cc1	69*	.	40	34	66*	1	68*	88*	48	13	-5
Cc1cc(N2C(=O)C(O)=C(C(=O)c3cc4ccccc4o3)C2c2cccs2)no1 (centres undefined)	-3	.	5	-18	-8	10	.	.	.	.	.
Cc1ccc(-c2onc3ccc(C4OCCO4)cc23)cc1	-8	7	-8	2	-25	12	.	.	.	.	.
CC1(C(=O)Nc2cccc3cccnc23)CCN1Cc1ccc(-c2ccccc2)o1 (centres undefined)	.	.	.	-26	.	10	.	.	.	.	.
CCOC(=O)n1c(=O)[nH]c2ccc(Br)cc21	-9	11	10	10	-10	1	.	.	.	.	.
COC(=O)c1ccc(CNC(=O)COC(=O)C23CC4CC(CC(C4)C2)C3)cc1	-5	2	-5	4	-17	1	.	.	.	.	.
O=S1(=O)CC(N2CCN(CCO)CC2)CN1Cc1cn(Cc2cccc(C(F)(F)F)c2)nn1 (centres undefined)	.	.	.	16	.	-16	.	.	.	.	.
Oc1cc(O)cc(/C=C/c2ccc(O)c(O)c2)c1	44	.	45	-384	65*	38	63*	71*	83*	63*	73*
CCN(CC)c1ccc(/C=N/NC(=O)c2ccoc2C)cc1	95*	-3	101*	-437	97*	16	97*	100*	103*	98*	83*
Cc1ccc(C(=O)CC(c2cccs2)S(=O)(=O)c2ccc(C)cc2)cc1 (centres undefined)	-4	5	63*	30	62*	11	7	8	-4	4	4
